The whole screen tested about 5,500 compounds, of which about 2,000 (36%) were called active. Another 18% or so got no clear call; they are omitted. Cut-off read from the data, not from the text of the source: active = normalized growth mostly below about 0.91 (no sharp cut-off); inconclusive = no clear call, values can overlap the other calls; inactive = mostly above about 0.92. Some of the results follow.
Test: chemical genetic growth profiling, strain panel (AID 1159580);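 note: tested at 20 µM; growth read once vehicle control cultures reached saturation at 30 °C; 1 = growth at the plate median or of vehicle wells; lower values mean less growth of the strain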
Conditions: growth OD

Measured: normalized growth

OC[C@H]1O[C@@H](O[C@@H]2[C@@H](CO)O[C@](O)(CO)[C@H]2O)[C@H](O)[C@@H](O)[C@H]1O
inactive: S. cerevisiae deletion strains, locus YKL009W, strain mrt4, hits give low values 1 | S. cerevisiae deletion strains, locus YKL068W, hits give low values 0.987 | S. cerevisiae deletion strains, locus YKL085W, strain MDH1 (second series), hits give low values 0.976 | S. cerevisiae deletion strains, locus YKL085W, strain MDH1, hits give low values 0.976 | S. cerevisiae deletion strains, locus YKL160W, strain elf1, hits give low values 1 | S. cerevisiae deletion strains, locus YKR001C, strain vps1, hits give low values 1.01 | S. cerevisiae deletion strains, locus YKR026C, strain gcn3, hits give low values 1.01 | S. cerevisiae deletion strains, locus YKR091W, strain srl3, hits give low values 1.01 | S. cerevisiae deletion strains, locus YLL001W, strain dnm1, hits give low values 0.999 | S. cerevisiae deletion strains, locus YLL026W, hits give low values 1.01 | S. cerevisiae deletion strains, locus YLL041C, strain sdh2, hits give low values 1.01 | S. cerevisiae deletion strains, locus YLR027C, strain aat2, hits give low values 1.01 | S. cerevisiae deletion strains, locus YLR039C, strain RIC1, hits give low values 0.968 | S. cerevisiae deletion strains, locus YLR058C, strain SHM2, hits give low values 0.986 | S. cerevisiae deletion strains, locus YLR102C, strain apc9, hits give low values 0.981 | S. cerevisiae deletion strains, locus YLR113W, strain HOG1, hits give low values 1.02 | S. cerevisiae deletion strains, locus YLR221C, strain rsa3, hits give low values 1 | S. cerevisiae deletion strains, locus YLR258W, strain gsy2, hits give low values 0.998 | S. cerevisiae deletion strains, locus YLR262C, strain YPT6 (second series), hits give low values 1.03 | S. cerevisiae deletion strains, locus YLR262C, strain YPT6, hits give low values 1.03 | S. cerevisiae deletion strains, locus YLR268W, strain sec22, hits give low values 0.972 | S. cerevisiae deletion strains, locus YLR320W, strain mms22, hits give low values 0.996 | S. cerevisiae deletion strains, locus YLR330W, strain CHS5, hits give low values 0.994 | S. cerevisiae deletion strains, locus YLR342W, strain FKS1 (second series), hits give low values 0.994 | S. cerevisiae deletion strains, locus YLR342W, strain FKS1, hits give low values 1.02 | S. cerevisiae deletion strains, locus YLR357W, strain rsc2, hits give low values 0.995 | S. cerevisiae deletion strains, locus YLR370C, strain arc18, hits give low values 1.02 | S. cerevisiae deletion strains, locus YLR371W, strain rom2, hits give low values 0.974 | S. cerevisiae deletion strains, locus YLR384C, strain iki3, hits give low values 1.01 | S. cerevisiae deletion strains, locus YLR418C, strain cdc73, hits give low values 0.954 | S. cerevisiae deletion strains, locus YML016C, strain PPZ1, hits give low values 0.993 | S. cerevisiae deletion strains, locus YML032C, strain rad52, hits give low values 0.988 | S. cerevisiae deletion strains, locus YML120C, strain ndi1, hits give low values 0.99 | S. cerevisiae deletion strains, locus YML124C, strain tub3, hits give low values 1 | S. cerevisiae deletion strains, locus YMR058W, strain fet3, hits give low values 1.01 | S. cerevisiae deletion strains, locus YMR078C, strain ctf18, hits give low values 0.959 | S. cerevisiae deletion strains, locus YMR125W, strain sto1, hits give low values 0.996 | S. cerevisiae deletion strains, locus YMR129W, hits give low values 1.01 | S. cerevisiae deletion strains, locus YMR205C, strain PFK2, hits give low values 1.03 | S. cerevisiae deletion strains, locus YMR223W, strain ubp8, hits give low values 0.962 | S. cerevisiae deletion strains, locus YMR231W, strain pep5, hits give low values 1.01 | S. cerevisiae deletion strains, locus YMR307W, strain GAS1, hits give low values 1 | S. cerevisiae deletion strains, locus YNL067W, strain RPL9B, hits give low values 1 | S. cerevisiae deletion strains, locus YNL071W, strain lat1, hits give low values 1.01 | S. cerevisiae deletion strains, locus YNL183C, strain NPR1, hits give low values 0.959 | S. cerevisiae deletion strains, locus YNL209W, strain ssb2, hits give low values 1 | S. cerevisiae deletion strains, locus YNL233W, strain BNI4, hits give low values 0.989 | S. cerevisiae deletion strains, locus YNL248C, strain rpa49, hits give low values 1.03 | S. cerevisiae deletion strains, locus YNL250W, strain rad50, hits give low values 0.954 | S. cerevisiae deletion strains, locus YNL271C, strain bni1, hits give low values 0.966 | S. cerevisiae deletion strains, locus YNL298W, strain CLA4, hits give low values 0.975 | S. cerevisiae deletion strains, locus YNL307C, strain MCK1, hits give low values 0.972 | S. cerevisiae deletion strains, locus YNL322C, strain KRE1 (second series), hits give low values 1.02 | S. cerevisiae deletion strains, locus YNL322C, strain KRE1, hits give low values 0.996 | S. cerevisiae deletion strains, locus YNR049C, strain mso1, hits give low values 1.01 | S. cerevisiae deletion strains, locus YNR052C, strain pop2, hits give low values 0.979 | S. cerevisiae deletion strains, locus YOL006C, strain TOP1, hits give low values 0.965 | S. cerevisiae deletion strains, locus YOL012C, strain htz1 0.596 | S. cerevisiae deletion strains, locus YOL147C, strain pex11, hits give low values 0.982 | S. cerevisiae deletion strains, locus YOR001W, strain rrp6, hits give low values 1 | S. cerevisiae deletion strains, locus YOR061W, strain CKA2, hits give low values 0.985 | S. cerevisiae deletion strains, locus YOR069W, strain VPS5, hits give low values 0.989 | S. cerevisiae deletion strains, locus YOR070C, strain gyp1, hits give low values 1 | S. cerevisiae deletion strains, locus YOR080W, strain dia2, hits give low values 1.01 | S. cerevisiae deletion strains, locus YOR083W, strain WHI5, hits give low values 0.989 | S. cerevisiae deletion strains, locus YOR106W, strain vam3, hits give low values 1.02 | S. cerevisiae deletion strains, locus YOR136W, strain idh2, hits give low values 0.981 | S. cerevisiae deletion strains, locus YOR144C, strain elg1, hits give low values 0.98 | S. cerevisiae deletion strains, locus YOR184W, strain ser1, hits give low values 0.971 | S. cerevisiae deletion strains, locus YOR231W, strain MKK1, hits give low values 0.98 | S. cerevisiae deletion strains, locus YOR265W, strain rbl2, hits give low values 1.01 | S. cerevisiae deletion strains, locus YOR270C, strain vph1, hits give low values 1.06 | S. cerevisiae deletion strains, locus YOR290C, strain snf2, hits give low values 0.992 | S. cerevisiae deletion strains, locus YOR316C, strain cot1, hits give low values 0.976 | S. cerevisiae deletion strains, locus YPL051W, strain arl3, hits give low values 1.01 | S. cerevisiae deletion strains, locus YPL078C, strain atp4, hits give low values 1.01 | S. cerevisiae deletion strains, locus YPL106C, strain sse1, hits give low values 1 | S. cerevisiae deletion strains, locus YPL240C, strain hsp82, hits give low values 1.03 | S. cerevisiae deletion strains, locus YPL241C, strain CIN2, hits give low values 0.998 | S. cerevisiae deletion strains, locus YPL256C, strain CLN2, hits give low values 0.957 | S. cerevisiae deletion strains, locus YPR119W, strain clb2, hits give low values 0.978 | S. cerevisiae deletion strains, locus YPR141C, strain kar3, hits give low values 0.968 | S. cerevisiae deletion strains, locus YPR163C, strain tif3, hits give low values 0.972 | S. cerevisiae deletion strains, locus YPR167C, strain met16, hits give low values 0.985 | S. cerevisiae deletion strains, strain wtn01, hits give low values 0.967 | S. cerevisiae strains, strain wild type, hits give low values 0.999
